ChEMBL document CHEMBL1961873, “Compounds: GSK PKIS; Assays: Nanosyn kinase panel” (2012)

Key:
[1] = molecular target: T1, Serine/threonine-protein kinase Nek9 (Homo sapiens) (UniProt Q8TD19); settings: at 1 µM;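 further: each value is a mean percent inhibition of NEK9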
T1 sequence (whole entry): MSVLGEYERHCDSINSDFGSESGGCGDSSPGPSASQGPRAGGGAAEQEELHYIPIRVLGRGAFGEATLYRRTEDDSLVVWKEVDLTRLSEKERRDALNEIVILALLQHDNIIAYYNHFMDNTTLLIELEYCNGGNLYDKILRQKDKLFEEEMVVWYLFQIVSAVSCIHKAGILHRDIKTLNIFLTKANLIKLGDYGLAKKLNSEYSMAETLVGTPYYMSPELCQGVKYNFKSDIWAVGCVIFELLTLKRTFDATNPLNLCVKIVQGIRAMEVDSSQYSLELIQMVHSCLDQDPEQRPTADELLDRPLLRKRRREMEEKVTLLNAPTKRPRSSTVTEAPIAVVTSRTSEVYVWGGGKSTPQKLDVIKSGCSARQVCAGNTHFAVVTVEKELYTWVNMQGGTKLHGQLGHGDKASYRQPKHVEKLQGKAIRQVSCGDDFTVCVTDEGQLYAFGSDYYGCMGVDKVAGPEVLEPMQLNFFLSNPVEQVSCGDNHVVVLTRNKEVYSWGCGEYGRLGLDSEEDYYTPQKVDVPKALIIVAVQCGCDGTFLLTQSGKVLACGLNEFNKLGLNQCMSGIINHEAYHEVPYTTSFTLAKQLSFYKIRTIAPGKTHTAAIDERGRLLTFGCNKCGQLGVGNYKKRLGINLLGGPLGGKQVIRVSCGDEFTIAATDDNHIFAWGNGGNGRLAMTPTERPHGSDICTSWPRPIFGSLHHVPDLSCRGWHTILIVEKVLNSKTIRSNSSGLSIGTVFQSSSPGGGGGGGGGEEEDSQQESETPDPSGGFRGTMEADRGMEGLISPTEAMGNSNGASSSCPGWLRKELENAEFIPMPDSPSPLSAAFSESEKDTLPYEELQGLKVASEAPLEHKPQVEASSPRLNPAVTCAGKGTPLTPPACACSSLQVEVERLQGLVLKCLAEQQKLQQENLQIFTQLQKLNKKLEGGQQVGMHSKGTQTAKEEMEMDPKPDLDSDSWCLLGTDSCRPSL

[2] = molecular target: Serine/threonine-protein kinase PLK1 (Homo sapiens) (UniProt P53350); settings: at 0.1 µM
Chain of Serine/threonine-protein kinase PLK1 (Homo sapiens) (P53350 whole entry): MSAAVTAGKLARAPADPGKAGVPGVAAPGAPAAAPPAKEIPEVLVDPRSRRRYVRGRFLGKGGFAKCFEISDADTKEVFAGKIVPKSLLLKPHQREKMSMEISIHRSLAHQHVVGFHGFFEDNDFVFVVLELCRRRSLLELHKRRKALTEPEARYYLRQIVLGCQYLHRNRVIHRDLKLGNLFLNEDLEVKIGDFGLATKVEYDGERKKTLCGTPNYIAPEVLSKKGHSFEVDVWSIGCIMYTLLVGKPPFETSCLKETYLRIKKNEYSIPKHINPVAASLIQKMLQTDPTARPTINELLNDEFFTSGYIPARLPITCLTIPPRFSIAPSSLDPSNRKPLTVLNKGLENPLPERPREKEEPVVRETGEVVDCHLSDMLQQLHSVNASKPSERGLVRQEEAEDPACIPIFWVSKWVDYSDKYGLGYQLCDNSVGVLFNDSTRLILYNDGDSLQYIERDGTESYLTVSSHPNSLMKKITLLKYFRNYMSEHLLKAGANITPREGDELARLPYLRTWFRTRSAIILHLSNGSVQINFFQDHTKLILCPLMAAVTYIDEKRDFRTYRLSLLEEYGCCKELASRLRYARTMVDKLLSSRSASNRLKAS

[3] = molecular target: Serine/threonine-protein kinase PLK1 (Homo sapiens) (UniProt P53350); settings: at 1 µM
[4] = molecular target: T2, Dual specificity protein kinase TTK (Homo sapiens) (UniProt P33981); settings: at 0.1 µM
T2 sequence (whole entry): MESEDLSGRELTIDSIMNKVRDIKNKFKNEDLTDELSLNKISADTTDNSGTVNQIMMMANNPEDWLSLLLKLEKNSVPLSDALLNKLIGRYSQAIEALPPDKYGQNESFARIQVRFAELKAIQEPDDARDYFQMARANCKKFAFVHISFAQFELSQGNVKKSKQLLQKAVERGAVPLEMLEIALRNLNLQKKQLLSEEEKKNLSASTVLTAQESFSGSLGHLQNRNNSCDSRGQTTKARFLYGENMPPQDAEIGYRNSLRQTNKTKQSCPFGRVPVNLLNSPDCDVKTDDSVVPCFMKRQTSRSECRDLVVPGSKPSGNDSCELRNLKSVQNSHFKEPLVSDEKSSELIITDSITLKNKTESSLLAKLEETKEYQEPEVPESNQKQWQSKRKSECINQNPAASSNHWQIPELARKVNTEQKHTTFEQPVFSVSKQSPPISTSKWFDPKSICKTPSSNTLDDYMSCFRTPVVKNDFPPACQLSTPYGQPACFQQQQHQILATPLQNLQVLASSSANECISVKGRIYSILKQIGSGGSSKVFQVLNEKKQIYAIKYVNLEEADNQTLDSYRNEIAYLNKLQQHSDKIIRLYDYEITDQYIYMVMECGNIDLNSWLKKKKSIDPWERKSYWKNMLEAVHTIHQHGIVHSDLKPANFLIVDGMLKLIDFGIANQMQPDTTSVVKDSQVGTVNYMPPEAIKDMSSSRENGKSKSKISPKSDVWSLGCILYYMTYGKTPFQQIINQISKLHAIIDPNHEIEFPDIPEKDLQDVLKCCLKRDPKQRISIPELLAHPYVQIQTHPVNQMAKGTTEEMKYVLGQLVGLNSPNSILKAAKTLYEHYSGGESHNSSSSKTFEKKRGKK

[5] = system: T3, Receptor-type tyrosine-protein kinase FLT3 (Homo sapiens), P36888 [D835Y]; settings: at 1 µM
T3 sequence (whole entry): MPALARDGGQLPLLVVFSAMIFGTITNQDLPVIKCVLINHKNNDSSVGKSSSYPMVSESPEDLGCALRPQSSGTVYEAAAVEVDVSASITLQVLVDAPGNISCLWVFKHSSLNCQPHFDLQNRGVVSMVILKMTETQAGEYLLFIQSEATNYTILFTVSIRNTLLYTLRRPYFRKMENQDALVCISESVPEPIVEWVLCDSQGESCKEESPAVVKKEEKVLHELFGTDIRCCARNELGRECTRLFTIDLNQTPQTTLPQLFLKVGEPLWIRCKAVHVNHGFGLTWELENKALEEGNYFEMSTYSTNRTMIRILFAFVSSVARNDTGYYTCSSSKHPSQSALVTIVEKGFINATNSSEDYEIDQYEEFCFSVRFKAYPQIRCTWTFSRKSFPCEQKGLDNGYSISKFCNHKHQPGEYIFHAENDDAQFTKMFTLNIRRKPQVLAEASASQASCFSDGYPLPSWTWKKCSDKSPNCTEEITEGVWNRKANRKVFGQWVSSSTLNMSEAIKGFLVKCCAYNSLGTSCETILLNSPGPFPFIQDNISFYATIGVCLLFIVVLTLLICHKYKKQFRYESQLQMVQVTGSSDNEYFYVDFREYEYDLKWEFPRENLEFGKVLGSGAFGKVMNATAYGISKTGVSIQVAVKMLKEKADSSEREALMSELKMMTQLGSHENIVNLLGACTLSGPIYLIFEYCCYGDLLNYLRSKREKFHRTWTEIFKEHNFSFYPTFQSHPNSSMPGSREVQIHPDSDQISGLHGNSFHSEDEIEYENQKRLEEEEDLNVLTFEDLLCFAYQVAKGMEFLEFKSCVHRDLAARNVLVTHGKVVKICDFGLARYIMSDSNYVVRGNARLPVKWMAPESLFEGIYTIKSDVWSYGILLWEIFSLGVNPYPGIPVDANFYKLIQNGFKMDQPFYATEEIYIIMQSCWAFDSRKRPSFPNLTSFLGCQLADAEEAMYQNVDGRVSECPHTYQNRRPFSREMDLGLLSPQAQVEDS

[6] = molecular target: Vascular endothelial growth factor receptor 3 (Homo sapiens) (UniProt P35916); settings: at 0.1 µM
Chain of Vascular endothelial growth factor receptor 3 (Homo sapiens) (P35916 whole entry): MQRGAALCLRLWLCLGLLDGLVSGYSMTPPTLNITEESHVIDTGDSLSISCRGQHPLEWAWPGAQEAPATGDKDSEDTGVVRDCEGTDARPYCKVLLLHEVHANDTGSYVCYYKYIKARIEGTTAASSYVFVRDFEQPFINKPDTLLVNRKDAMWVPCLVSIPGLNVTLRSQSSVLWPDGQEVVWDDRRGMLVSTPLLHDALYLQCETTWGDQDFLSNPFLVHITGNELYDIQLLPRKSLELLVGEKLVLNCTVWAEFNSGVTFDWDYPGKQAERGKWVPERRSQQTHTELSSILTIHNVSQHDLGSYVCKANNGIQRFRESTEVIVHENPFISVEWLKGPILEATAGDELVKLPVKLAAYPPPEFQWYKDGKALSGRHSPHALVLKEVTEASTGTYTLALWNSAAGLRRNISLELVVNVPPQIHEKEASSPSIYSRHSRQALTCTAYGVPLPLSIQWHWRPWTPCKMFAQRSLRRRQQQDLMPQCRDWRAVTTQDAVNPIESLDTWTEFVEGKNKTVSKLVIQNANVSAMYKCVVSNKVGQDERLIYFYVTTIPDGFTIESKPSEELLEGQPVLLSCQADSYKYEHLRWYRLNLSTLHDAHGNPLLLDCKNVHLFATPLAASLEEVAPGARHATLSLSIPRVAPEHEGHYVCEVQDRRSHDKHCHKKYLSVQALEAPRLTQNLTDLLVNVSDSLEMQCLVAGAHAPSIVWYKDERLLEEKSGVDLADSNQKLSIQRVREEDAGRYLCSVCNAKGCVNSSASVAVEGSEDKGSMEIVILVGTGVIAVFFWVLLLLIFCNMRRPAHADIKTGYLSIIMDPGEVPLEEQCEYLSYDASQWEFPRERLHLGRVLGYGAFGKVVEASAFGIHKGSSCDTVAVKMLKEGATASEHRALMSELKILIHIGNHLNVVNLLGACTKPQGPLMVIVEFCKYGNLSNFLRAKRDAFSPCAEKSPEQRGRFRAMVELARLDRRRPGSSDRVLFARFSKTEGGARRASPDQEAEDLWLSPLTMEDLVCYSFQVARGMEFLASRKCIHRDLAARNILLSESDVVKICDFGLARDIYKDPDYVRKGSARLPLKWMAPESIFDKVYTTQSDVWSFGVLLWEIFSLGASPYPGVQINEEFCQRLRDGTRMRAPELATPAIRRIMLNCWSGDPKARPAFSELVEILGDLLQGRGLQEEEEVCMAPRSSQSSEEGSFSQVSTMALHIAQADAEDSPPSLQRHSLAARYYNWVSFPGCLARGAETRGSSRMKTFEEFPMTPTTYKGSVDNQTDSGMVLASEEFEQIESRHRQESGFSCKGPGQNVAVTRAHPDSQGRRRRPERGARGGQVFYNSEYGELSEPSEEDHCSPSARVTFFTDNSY

[7] = molecular target: Vascular endothelial growth factor receptor 3 (Homo sapiens) (UniProt P35916); settings: at 1 µM
[8] = molecular target: Macrophage colony-stimulating factor 1 receptor (Homo sapiens) (UniProt P07333); settings: at 0.1 µM
Chain of Macrophage colony-stimulating factor 1 receptor (Homo sapiens) (P07333 whole entry): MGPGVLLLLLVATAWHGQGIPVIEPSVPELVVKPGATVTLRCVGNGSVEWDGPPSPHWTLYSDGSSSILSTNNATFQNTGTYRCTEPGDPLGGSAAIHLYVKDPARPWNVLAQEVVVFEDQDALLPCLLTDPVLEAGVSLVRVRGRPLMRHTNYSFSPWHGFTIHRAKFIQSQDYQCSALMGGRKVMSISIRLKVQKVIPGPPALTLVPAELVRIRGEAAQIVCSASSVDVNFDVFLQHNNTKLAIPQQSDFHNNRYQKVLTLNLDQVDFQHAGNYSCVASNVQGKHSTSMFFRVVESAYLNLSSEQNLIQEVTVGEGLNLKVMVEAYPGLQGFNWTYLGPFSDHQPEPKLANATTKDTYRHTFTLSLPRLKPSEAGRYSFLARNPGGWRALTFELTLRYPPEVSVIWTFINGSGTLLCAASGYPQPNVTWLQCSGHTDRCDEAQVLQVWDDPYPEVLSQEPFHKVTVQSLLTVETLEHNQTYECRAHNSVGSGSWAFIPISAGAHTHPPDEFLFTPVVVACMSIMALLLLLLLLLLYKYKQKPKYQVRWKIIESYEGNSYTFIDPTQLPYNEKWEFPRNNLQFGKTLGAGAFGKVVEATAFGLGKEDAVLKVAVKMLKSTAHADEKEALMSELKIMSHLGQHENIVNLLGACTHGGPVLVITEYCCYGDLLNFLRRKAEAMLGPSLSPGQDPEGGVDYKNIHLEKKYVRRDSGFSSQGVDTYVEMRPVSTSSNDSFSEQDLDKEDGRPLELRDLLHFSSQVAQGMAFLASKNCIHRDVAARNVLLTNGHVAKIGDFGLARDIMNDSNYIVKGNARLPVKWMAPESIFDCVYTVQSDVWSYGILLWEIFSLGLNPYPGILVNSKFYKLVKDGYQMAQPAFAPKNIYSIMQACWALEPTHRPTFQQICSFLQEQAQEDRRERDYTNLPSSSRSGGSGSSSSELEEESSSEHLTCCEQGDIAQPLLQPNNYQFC

[9] = molecular target: Macrophage colony-stimulating factor 1 receptor (Homo sapiens) (UniProt P07333); settings: at 1 µM
[10] = molecular target: Tyrosine-protein kinase Fyn (Homo sapiens) (UniProt P06241); settings: at 0.1 µM
Chain of Tyrosine-protein kinase Fyn (Homo sapiens) (P06241 2-537 limits assumed): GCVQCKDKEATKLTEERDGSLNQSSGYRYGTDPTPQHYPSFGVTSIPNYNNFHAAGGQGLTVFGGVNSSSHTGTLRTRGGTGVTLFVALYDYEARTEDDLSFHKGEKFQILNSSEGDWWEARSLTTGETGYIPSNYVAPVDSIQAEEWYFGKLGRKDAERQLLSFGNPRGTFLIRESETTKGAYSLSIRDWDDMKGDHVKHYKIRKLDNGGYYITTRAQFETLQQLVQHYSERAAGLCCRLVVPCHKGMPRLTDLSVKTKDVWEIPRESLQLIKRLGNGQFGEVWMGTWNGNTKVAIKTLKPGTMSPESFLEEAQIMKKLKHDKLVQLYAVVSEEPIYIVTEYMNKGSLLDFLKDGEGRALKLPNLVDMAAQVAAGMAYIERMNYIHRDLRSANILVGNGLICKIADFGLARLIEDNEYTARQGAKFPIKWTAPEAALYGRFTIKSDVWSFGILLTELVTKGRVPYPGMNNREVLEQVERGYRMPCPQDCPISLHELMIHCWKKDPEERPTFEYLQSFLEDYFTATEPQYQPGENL

Row | SMILES | inhibition [1] [%] | inhibition [2] [%] | inhibition [3] [%] | inhibition [4] [%] | inhibition [5] [%] | inhibition [6] [%] | inhibition [7] [%] | inhibition [8] [%] | inhibition [9] [%] | inhibition [10] [%]
1 | c1cnn2ncc(-c3ccnc(Nc4ccc5c(c4)OCCO5)n3)c2c1 | 49.9 | 8.35 | 29.4 | 11.9 | 36.1 | 8.6 | 21.8 | 44.5 | 85.7 | 1.57
2 | CS(=O)(=O)CCN(CC#N)Cc1ccc(-c2ccc3ncnc(Nc4ccc(OCc5cccc(F)c5)c(Cl)c4)c3c2)o1 | 3.24 | 4.17 | 2.97 | 2.64 | 0.21 | -3.53 | -8.49 | 1.14 | 5.44 | -3.25
3 | O=C1NC(=O)C(c2ccc(Cl)cc2)=C1Nc1ccc(Cl)c(C(=O)O)c1 | -2.24 | -1.32 | -2.04 | -4.32 | 2.75 | 1.23 | 6.6 | 0.6 | 2.16 | 2.16
4 | O=C1NC(=O)C(N2CCc3ccccc32)=C1c1ccc(Cl)cc1 | 6.39 | 3.88 | 2.74 | 7.71 | 14.7 | 1.62 | 0.97 | 4.95 | 4.62 | 4.56
5 | O=C(Nc1n[nH]c2nc(-c3ccco3)c(Br)cc12)C1CC1 | 3.52 | 4.46 | 4.35 | 4.94 | 5.36 | 1.95 | 9.43 | 0.44 | 1.78 | 3.33
6 | NC(=O)c1cccc(Nc2nccc(Nc3cccc4[nH]ncc34)n2)c1 | 7.1 | -1.69 | 3.37 | -7.5 | 37.5 | 5.01 | 33.4 | 3.46 | 34.1 | 85.9
7 | Cc1nnc(-c2ccc(C)c(-c3ccc(C(=O)Nc4cccc(C#N)c4)cc3)c2)o1 | 6.96 | 2.65 | 1.18 | 3.88 | 1.89 | -1.08 | 1.02 | -0.4 | 0.77 | 3.8
8 | CCc1cccc(NC(=O)Nc2ccc(Oc3ccc4nc(NC(=O)OC)[nH]c4c3)cc2)c1 | 3.95 | 2.03 | 1.1 | 6.8 | 6.29 | 7.64 | 16.3 | 44.8 | 54.6 | -2.29
9 | COc1cc(C=NNc2ncnc3c2cnn3-c2ccccc2)ccc1O | 1.08 | 2.41 | 3.03 | 3.02 | 56.8 | 5.09 | 24.4 | 7.04 | 26.8 | 11
10 | [O-][S+]1CCN(Cc2ccc(-c3ccc4ncnc(Nc5ccc(OCc6ccccc6)c(F)c5)c4c3)o2)CC1 | 4.38 | 2.17 | 1.22 | 5.89 | 1.92 | -0.55 | 0.47 | 0.26 | 3.3 | 0.67
11 | Nc1ncnc2occ(-c3ccc(NC(=O)Nc4cc(C(F)(F)F)cc(C(F)(F)F)c4)cc3)c12 | -1.98 | 2.75 | 1.86 | 1.59 | 33.2 | 9.31 | 56.5 | 51.2 | 95.3 | 0.55
12 | N#Cc1c(NC(=O)c2cccc3ccccc23)sc2c1CCCC2 | 4.88 | 3.77 | 9.99 | 11.9 | -2.86 | 0.07 | -3.88 | 0.85 | 1.31 | 2.07
13 | CS(=O)(=O)Nc1ccc(N/C=C2\C(=O)Nc3ccccc32)cc1 | 9.7 | -2.87 | -1.15 | -2.98 | 59.1 | 4.02 | 30.6 | 7.03 | 41.7 | 0.12
14 | COc1cccc(-n2ncc3c(N/N=C/c4cccc(F)c4)ncnc32)c1 | 3.11 | 3.32 | 3.39 | 6.88 | 14.1 | -8.81 | -1.89 | -0.57 | 3.43 | 4.02
15 | COC(=O)Nc1nc2cc(Oc3cccc(NC(=O)Nc4cc(C(F)(F)F)ccc4F)c3)ccc2[nH]1 | 0.95 | 1.57 | 0.56 | 0.37 | 0.94 | 1.33 | 11.4 | 4.37 | 27.8 | 1.12
16 | Fc1cccc(COc2ccc(Nc3ncnc4cc(-c5ccc[nH]5)sc34)cc2Cl)c1 | 9.08 | 3.81 | 3.54 | 9.76 | 1.35 | – | – | 0.63 | 8.96 | -2.98
17 | Nc1ncnc2occ(-c3ccc(NC(=O)Nc4cccc(C(F)(F)F)c4)cc3)c12 | 17.9 | 4.84 | 5.99 | 7.86 | 34.6 | 53 | 99.6 | 98.1 | 78 | 3.58
18 | CCCN1CCC=C(c2ccc(Nc3nc(Nc4ccccc4C(N)=O)c4cc[nH]c4n3)c(C)c2)C1 | 7.97 | 13.9 | 53.6 | 70.8 | 20.8 | 9 | 26.6 | 27.4 | 63.1 | 4.83
19 | COc1cc2ncn(-c3cc(O[C@@H](C)c4ccccc4Cl)c(C(N)=O)s3)c2cc1OC | 38.4 | – | – | 6.36 | 3.92 | 19.7 | 67.6 | 1.84 | 9.87 | 3.53
20 | CCn1c(-c2nonc2N)nc2c(C#CC(C)(C)O)nc(OC[C@@H](N)c3ccccc3)cc21 | -5.29 | 7.34 | 0.17 | -3.32 | 2.58 | 17.4 | 68.9 | -0.21 | -0.91 | 2.28
